Measurements from PubChem BioAssay (NCI).
The panel holds about 83,000 compounds, 20% with a hit somewhere; the sample as a whole holds those more often.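 Method: cells in 96-well plates; compound added at one concentration; 48 h incubation; percent growth measured; values under 10 scored active.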 Calls of active or inactive are those of the source.

What was measured:
Assay in all cases: NCI-60 one-dose screen, 48 h (100 = growth as untreated, 0 = no growth, -100 = all killed)
[1] = test system: SK-MEL-2 melanoma; conditions: 10 µM unless noted
[2] = test system: EKVX NSCLC; conditions: 10 µM unless noted
[3] = test system: SN12C renal; conditions: 10 µM unless noted
[4] = test system: UO-31 renal; conditions: 10 µM unless noted
[5] = test system: TK-10 renal; conditions: 10 µM unless noted
[6] = test system: CAKI-1 renal; conditions: 10 µM
[7] = test system: A498 renal; conditions: 10 µM unless noted
[8] = test system: CCRF-CEM leukemia; conditions: 10 µM unless noted
[9] = test system: MOLT-4 leukemia; conditions: 10 µM unless noted
[10] = test system: ACHN renal; conditions: 10 µM unless noted

Measured: growth

Cc1cnc2nc(NN)[nH]n12
inactive: [1] 102% | [2] 98.5% | [3] 98.6% | [4] 81.3% | [5] 105% | [6] 86.2% | [7] 111% | [8] 102% | [9] 102%

CCNC(=O)Oc1ccc(/C(=C(/C)c2ccc(Cl)cc2)c2ccc(OCCN3CCCC3)cc2)cc1
inactive: [1] 104% | [2] 80.2% | [3] 75.4% | [4] 65.8% | [5] 97.6% | [6] 85.7% | [9] 58.6%

CC1OC(O[C@@H]2C(O)C(CO)OC(O[C@H]3COC(O[C@H]4CC[C@]5(C)[C@H]6CC[C@]78OC[C@@]9(CC[C@](C)(C=O)C[C@H]97)[C@H](O)C[C@@]8(C)[C@]6(C)CC[C@H]5C4(C)C)[C@@H](OC4OC(CO)[C@@H](O)[C@@H](O)[C@@H]4O)[C@@H]3O)[C@H]2OC2OC[C@@H](O)[C@@H](O)[C@@H]2O)[C@@H](O)[C@@H](O)[C@H]1O (stereo not given in full)
active: [1] -35.2% | [4] -93.6% | [10] -82.2% | [6] -80.7% | [7] -89.3% | [8] 4.93% | [9] -36%
inactive: [2] 22.2% | [5] 29.5%

COc1cc([C@H]2OC[C@H]3[C@@H]2CO[C@@H]3c2ccc(O)c(OC)c2)ccc1O
inactive: [1] 95.3% | [2] 80.3% | [3] 74.6% | [4] 83.1% | [10] 93.5% | [7] 112% | [8] 94.2% | [9] 109%

CCOC(=O)C1=C(C)Nc2nc3ccccc3n2C1c1cccc(Br)c1 (stereo not given)
inactive: [1] 89.9% | [2] 80.2% | [3] 95.1% | [4] 73.7% | [5] 113% | [6] 54.5% | [9] 69.3%

CCNC(=NCCCN(C)C)N/C(N)=N/c1nc2ccccc2s1
inactive: [1] 92.9% | [2] 90.9% | [3] 82% | [4] 64.3% | [5] 100% | [6] 65.1% | [7] 111% | [9] 94.8%

CC1OC(O[C@@H]2[C@H](O)C(CO)OC(O[C@H]3COC(O[C@H]4CC[C@]5(C)[C@H]6CC[C@]78OC[C@@]9(CC[C@](C)(C=O)C[C@H]97)C(=O)C[C@@]8(C)[C@]6(C)CC[C@H]5C4(C)C)[C@@H](O)[C@@H]3O)[C@H]2OC2OC[C@@H](O)[C@@H](O)[C@@H]2O)[C@@H](O)[C@@H](O)[C@H]1O (stereo not given in full)
inactive: [1] 99.4% | [2] 89.2% | [4] 75.2% | [5] 102% | [10] 97.1% | [6] 84.8% | [7] 132% | [8] 80.5% | [9] 63.6%

IP(CCCSc1n(Cc2ccc3ccccc3c2)c(-c2ccccc2)c(-c2ccccc2)[n+]1Cc1ccc2ccccc2c1)(c1ccccc1)(c1ccccc1)c1ccccc1
active: [1] 2.52%
inactive: [2] 32% | [3] 57% | [4] 70.1% | [5] 66.9% | [6] 77.6% | [8] 32.5% | [9] 46.7%

CCC(C)[C@H]1OC(=O)[C@H](C(C)C)N(C)C(=O)[C@@H](C(C)C)OC(=O)[C@H](C(C)C)N(C)C(=O)[C@@H](C(C)CC)OC(=O)[C@H](C(C)C)N(C)C1=O (stereo not given in full)
inactive: [2] 20.5%
active: [1] -14.6% | [3] 4.12% | [4] -13.6% | [5] -8.95% | [7] -2.54% | [8] 9.05% | [9] -24.2%

CC(C)C[C@H]1C(=O)O[C@H](C(C)C)C(=O)N(C)[C@@H](C(C)C)C(=O)O[C@H](C(C)C)C(=O)N(C)[C@@H](C(C)C)C(=O)O[C@H](C(C)C)C(=O)N1C
inactive: [2] 22.6% | [5] 11.9% | [10] 10%
active: [1] -17.8% | [3] 8.19% | [4] -9.26% | [7] -6.04% | [9] 0.456%

Cc1cc(F)cc(NS(=O)(=O)c2ccc(-c3cnc(C4CC4)o3)cc2)c1
inactive: [1] 67% | [2] 34.3% | [3] 44.8% | [4] 43.2% | [5] 53.5% | [6] 39.9% | [8] 20.8% | [9] 26.1%

NC(=O)c1c(NC(=O)c2cccc(OC(F)(F)F)c2)sc2c1CCC(=O)C2
inactive: [1] 105% | [2] 68.7% | [3] 59.5% | [4] 30.1% | [5] 73.3% | [6] 45.7% | [7] 88.3% | [9] 44.4%
active: [8] 8.53%

COc1ccc(-c2cc(-c3cccc4ccccc34)n3c(n2)nc2ccccc23)cc1OC
inactive: [1] 98.2% | [2] 69.2% | [3] 10.9% | [4] 29.4% | [5] 53.1% | [6] 17.3% | [7] 38%
active: [8] 3.68% | [9] 7.55%

N/C(=N\OC(=O)CSc1nc2ccccc2s1)c1ccc2ccccc2c1
inactive: [1] 102% | [2] 91.8% | [3] 95.2% | [4] 78.6% | [5] 118% | [6] 85.8% | [8] 101% | [9] 99.2%

O=C1[C@@H]2Cc3c([nH]c4ccccc34)[C@H](c3c(Cl)cccc3Cl)N2C(=O)CN1C1CCN(Cc2ccccc2)CC1
inactive: [1] 85.7% | [2] 53.6% | [3] 15.5% | [4] 14% | [5] 89.2% | [6] 74.3% | [7] 66.3% | [9] 12.8%
active: [8] 3.54%

Oc1ccc(-c2nnc(SCc3ccc(O)c4ncccc34)n2-c2ccccc2)cc1
active: [2] 7.56% | [4] -8.86% | [8] 6.99%
inactive: [1] 38.1% | [3] 18.7% | [5] 34.3% | [6] 16.1% | [7] 16% | [9] 12.5%

CC[C@@](C)(NC(=O)C(C)(C)NC(=O)[C@@H](NC(=O)[C@@H]1CCCN1C(=O)C(C)(C)NC(=O)[C@H](CC(C)C)NC(=O)CNC(=O)C(C)(C)NC(=O)[C@@H](NC(=O)C(C)(C)NC(=O)[C@H](CCC(N)=O)NC(=O)[C@H](C)NC(=O)C(C)(C)NC(=O)[C@H](C)NC(=O)C(C)(C)NC(=O)[C@@H]1CCCN1C(=O)C(C)(C)NC(C)=O)C(C)C)C(C)C)C(=O)N[C@@H](CCC(N)=O)C(=O)N[C@@H](CCC(N)=O)C(=O)N[C@H](CO)Cc1ccccc1
inactive: [2] 71.6% [4.25 µM] | [3] 12.8% [4.25 µM] | [4] 89.5% [4.25 µM] | [5] 90% [4.25 µM] | [10] 107% [4.25 µM] | [7] 54.9% [4.25 µM]
active: [1] -9.91% [4.25 µM] | [9] 8.53% [4.25 µM]

NS(=O)(=O)c1ccc(-n2cc(CC=O)nn2)cc1
inactive: [1] 109% | [2] 99.2% | [3] 106% | [4] 87.7% | [5] 98.5% | [6] 92.2% | [7] 96% | [9] 103%

C=C1C(=O)O[C@@H]2C[C@@H](C)CCC(=O)[C@](C)(OC(C)=O)C[C@H](OC(=O)/C(C)=C\C)[C@@H]12
active: [8] -17.2%
inactive: [1] 81% | [2] 73.2% | [4] 85.4% | [5] 55.4% | [10] 41.9% | [6] 63.1% | [7] 119% | [9] 50.8%

O=S(=O)(Nc1ccc(C2CC2)cc1)c1ccc(-c2cnc(C3CC3)o2)cc1
inactive: [1] 64.8% | [2] 78.4% | [3] 75% | [4] 71.3% | [5] 101% | [6] 27.5% | [7] 60% | [8] 57.9% | [9] 41.3%

C=C(C)C(=O)O[C@H]1C[C@@]2(C)OC(=CC2=O)/C(CO)=C\[C@H]2OC(=O)C(=C)[C@H]12
active: [1] -23.7% | [2] -5.67% | [4] -90.1% | [5] -88.1% | [10] -42.1% | [6] -75.1% | [7] -3.55% | [8] -44% | [9] -28%

Cn1cc2c(c1)-c1c(sc3nc(-c4ccc(NC(=O)Nc5cc(C(C)(C)C)on5)cc4)cn13)CC2
inactive: [1] 65.5% | [2] 60.2% | [3] 59.9% | [4] 18.2% | [5] 95.4% | [6] 28.1% | [7] 32.1% | [8] 28.2% | [9] 12%
